# TGFb inhibitor: blocks TGF-b signaling. HepG2 CAGA-GFP TGF-b/SMAD3 reporter, GFP fluorescence, 18 h; TGF-beta stimulated, 500 pg/mL final. Potency, µM (titrated, usually from 46.1 µM), most hits filed as inhibitors. 1.2% of 410,000 active. AID 588855; note: nearly all actives have a fitted effect of over 65% in size
#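 Inhibition was scored as loss of TGF-beta-induced (500 pg/mL final, 18 hours, 37 degrees C) GFP in HEPG2 cells carrying a CAGA-GFP reporter, in DMEM with 1% FBS. Well GFP was summed per cell; Activity was normalised to unstimulated and stimulated DMSO wells, then concentration-response fitting.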
# mIDH1 inhibitor: blocks human mutant IDH1 R132H enzyme; Potency, µM (highest dose often 76.6 µM), usual class: inhibitors; O75874; 0.093% of 390,000 active; IDH1-R132H enzyme, NADPH consumption, diaphorase/resazurin fluorescence; note: nearly all actives have a fitted effect of over 65% in size
# Target sequence (O75874 whole entry R132H, stated change not applied): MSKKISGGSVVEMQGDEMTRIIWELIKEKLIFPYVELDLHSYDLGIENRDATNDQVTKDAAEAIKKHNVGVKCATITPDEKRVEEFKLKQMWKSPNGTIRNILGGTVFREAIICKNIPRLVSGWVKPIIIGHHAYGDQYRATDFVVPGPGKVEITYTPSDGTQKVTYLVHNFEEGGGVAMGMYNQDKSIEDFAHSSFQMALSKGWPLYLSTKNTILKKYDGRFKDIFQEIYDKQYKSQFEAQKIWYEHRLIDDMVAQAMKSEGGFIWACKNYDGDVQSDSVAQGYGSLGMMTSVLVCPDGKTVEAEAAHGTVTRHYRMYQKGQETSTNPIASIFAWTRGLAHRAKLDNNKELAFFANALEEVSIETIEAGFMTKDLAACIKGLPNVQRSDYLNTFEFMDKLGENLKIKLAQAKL
#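 IDH1-R132H (0.5 ug/mL dispensed) in pH 7.5 Tris buffer was preincubated 30 min with compound, then given a substrate mix of 0.016 mM NADPH and 2 mM alpha-KG for 80 min at room temperature; remaining NADPH was read by diaphorase/resazurin fluorescence.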
# ATXN viability: cell viability loss in ATXN counter-screen; S2 cells (HEK-293 line with an ATXN2-luciferase reporter) viability, CellTiter-Fluor protease fluorescence, 24 h; Potency, µM (doses to about 56.7 µM), most hits filed as cytotoxic; 0.49% of 400,000 active; AID 651635; note: nearly all actives have a fitted effect of over 40% in size
# LDHA block: LDHA (human) enzyme inhibition | AID 1347041 | 0.15% of 480,000 active | P00338 | activity change, % (values are at about 110 or 230 µM) | purified LDHA, NADH/diaphorase-resazurin fluorescence; active compounds read low; in the data active = activity change below about -30%; inconclusive = mostly about -25% to -30%
#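 Human LDH5 (2 nM) was incubated with 0.06 mM NADH and 0.2 mM pyruvate for 5 min at room temperature in Tris pH 7.4. Remaining NADH was coupled through diaphorase/resazurin, and resorufin fluorescence was read at 0 and 20 min.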
# ATXN2 expr inh: ATXN2 expression inhibition | 0.72% of 360,000 active | Potency, µM (doses to about 57 µM), usual class: inhibitors | HEK-293 ATXN2-luciferase reporter, luminescence, 24 h; note: nearly all actives have a fitted effect of over 55% in size
#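 qHTS (up to 57 uM final) was run with 24 h compound exposure of reporter cells at 37 °C. Each well was multiplexed: SteadyGlo luminescence measured ATXN2-luciferase expression after a fluorogenic Gly-Phe-AFC viability readout (25 uM final).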
# HepG2 tox: counter-screen for TGF-b inhibitors: cytotoxicity in HepG2 cells | HepG2 CAGA-GFP viability, ATP luminescence, 18 h | Potency, µM (series often up to 46.1 µM), actives largely listed as cytotoxic | 0.76% of 410,000 active | AID 588856
#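 CellTiter-Glo luminescence gave cytotoxicity after 18 hours at 37 degrees C. The cells were HepG2 CAGA-GFP in 1% FBS DMEM, stimulated with 500 pg/mL TGF-beta after compound addition. %Activity was normalised to no-cell wells (complete cell-killing) and DMSO (no toxicity), and curves were fitted and classified.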
# Hits are given with their value; – = inactive; ? = inconclusive; · = no result shown; ! = a repeat was not active; [ ] = another dose, or the depositor's remark. This is a sample that favours compounds with a hit; in the whole collection about 2.2% have one here. Unless noted, calls come from the whole dose curve; as a rule, active = well fitted curve in the direction sought with a large enough effect; inconclusive = small, poorly fitted or top-dose-only effect, or another doubt; inactive = no such curve, though single readings can be large; an effect the other way counts as inactive or inconclusive.
SMILES,TGFb inhibitor,mIDH1 inhibitor,ATXN viability,LDHA block,ATXN2 expr inh,HepG2 tox
CC(C)N1CCN(c2ccc(OC[C@H]3CO[C@](Cn4cncn4)(c4ccc(Cl)cc4Cl)O3)cc2)CC1,?,–,?,–,?,13µM
Cc1oc2c(c1C(=O)c1ccccc1)C(=O)C(=O)c1ccccc1-2,?,–,·,–,3.5µM,4.5µM
COc1ccc(-c2nc3ccccc3n2Cc2ccc(Cl)cc2)cc1,16µM,–,?,–,–,–
CC(c1ccccc1)N1C(=O)/C(=C/c2ccncc2)SC1=S (configuration not stated),?,?,22µM,–,·,–
COc1ccc(C(=O)N/C(=C\c2ccc(-c3cccc(C(F)(F)F)c3)o2)C(=O)NC(C)(C)C)cc1,·,·,·,–,·,·
Cc1cccc(C(=O)N2CCC(=O)N([C@H](COCc3ccc(Cl)cc3)Cc3ccccc3)CC2)c1,·,·,·,–,?,·
CC(=O)Nc1cccc(C(=O)/C=C/c2ccc(C)cc2)c1,?,–,?,–,–,13µM
O=C(NCCC1=CCCCC1)c1ccc(Cl)c(S(=O)(=O)Nc2ccccc2)c1,12.6µM,–,–,–,–,–
O=C(COC(=O)c1c(Cl)ccc(Cl)c1Cl)NCC1CCCO1 (configuration not stated),–,–,–,–,–,–
COc1ccc(NC(=O)COC(=O)c2cccc(S(=O)(=O)N3CCCCC3)c2)c(OC)c1,–,–,–,–,–,–
CCC(C)NCCCOc1ccc(Cl)cc1C(C)(C)C (configuration not stated),–,–,–,-41,–,–
COc1ccccc1Cc1nnc(NC(=O)C2CCN(C(=O)c3ccco3)CC2)s1,–,–,–,–,–,–
COc1ccc(-c2cc(NC(C)=O)c3ncc(-c4cccc(C(F)(F)F)c4)n3c2)c(OC)c1,?,·,?,–,–,–
O=C(Nc1ccc(O)c2c(=O)cc(-c3ccccc3Cl)oc12)c1ccccc1Cl,–,–,–,–,–,–
CCc1ccc(/C=C2/SC(=S)N(CCC(=O)NCCCN3CCOCC3)C2=O)cc1,–,–,?,–,–,–
COc1ccccc1/C=C/c1nc2ccccc2[nH]1,–,·,·,–,·,8.91µM
Cn1nnnc1Sc1ncnc2scc(Br)c12,2.24µM,·,–,–,17.8µM,–
O=C1C(O)CC2c3ccccc3CC3(CCCC3)N12 (configuration not stated),–,–,–,–,–,–
COc1cc2ncnc(Nc3ccc(F)c(Cl)c3)c2cc1NC(=O)C=CCN1CCCCC1,·,·,·,·,30.6µM,·
O=C1CCN(S(=O)(=O)c2ccccc2)CCN1CCOCc1ccc(C(F)(F)F)cc1,?,–,–,–,–,–
Cc1cc(NC(=O)C2CCCN(S(=O)(=O)c3cccc4nsnc34)C2)ccc1Br (configuration not stated),–,–,–,–,–,–
CCn1nc(C)c(/C=N/NC(=O)CSc2ccccn2)c1C,–,–,–,–,–,4.5µM
Cc1ccc(S(=O)(=O)N(CC(O)Cn2c3ccccc3c3ccccc32)c2cccc(C(=O)N(C)C)c2)cc1 (configuration not stated),?,–,?,–,?,–
COC(=O)c1ccc(CC2(C)C(=O)Nc3ccc(-c4cccc(C(F)(F)F)c4)cc32)o1 (configuration not stated),?,·,31.6µM,–,?,22.4µM
CCc1ccc(-c2[nH]nc3nc(-c4ccc(OC)cc4)cc(C(=O)NCCc4ccc(OC)c(OC)c4)c23)cc1,10µM,–,–,–,?,–
SMILES,TGFb inhibitor,mIDH1 inhibitor,ATXN viability,LDHA block,ATXN2 expr inh,HepG2 tox
C=CCC[C@@H](Cc1ccc(F)cc1)C(=O)OC[C@H]1CCCN1C(=O)[C@@H](CC=C)CC(=O)N[C@H](CO)Cc1ccccc1,?,–,?,–,?,–
O=[N+]([O-])c1ccc(O)c(C2=NNC(c3ccccc3F)C2)c1 (configuration not stated),13µM,–,–,–,?,–
O=C(Cc1ccccc1)NCC(=O)N/N=C/c1ccc([N+](=O)[O-])s1,?,–,?,–,?,15.8µM
CC(C)N1C(=O)S/C(=C\c2ccc(-c3ccc(Cl)c(C(=O)O)c3)o2)C1=O,–,–,·,–,·,13µM
COc1ccc(CCNC(=O)Cc2cccs2)cc1OC,–,–,–,–,–,–
CCOC(=O)c1ccccc1NC(=O)/C=C/c1cc(OC)c(OC)c(OC)c1,–,–,–,–,–,–
CCc1cccc(C)c1Nc1c(-c2ccsc2)nc2ncccn12,?,–,·,–,·,–
COc1cc(N)ccc1Nc1c2ccccc2nc2ccccc12,?,·,·,–,?,–
Cc1cc(C)n2c(Nc3ccc(Cl)cc3)c(-c3ccsc3)nc2n1,–,–,·,–,·,–
O=c1c(C(c2ccc(F)cc2)c2c(O)nc3n(c2=O)CCCS3)c(O)nc2n1CCCS2,–,–,–,–,–,–
COC1=C(N)C(=O)c2nc(-c3nc(C(=O)O)c(C)c(-c4ccc(OC)c(OC)c4O)c3N)ccc2C1=O,0.28µM,–,2.2µM,–,–,–
Cc1ccc2c(c1)C(=O)C(=O)N2Cc1ccc(C(F)(F)F)cc1,16µM,–,28µM,–,?,18µM
O=C1CCC[C@@H]2Cc3[nH]c4c(Cl)ccc(Cl)c4c3[C@@H]3CCN1[C@H]23,–,–,–,–,–,–
CC1(Cc2ccc(OC(F)(F)F)cc2)C(=O)Nc2ccc(OC(F)(F)F)cc21 (configuration not stated),?,·,?,–,?,17.8µM
Cn1c(CC(=O)Nc2cccc(Cl)c2Cl)nnc1SCC(=O)NC1=NCCS1,–,–,–,–,–,–
Cc1ccc(NS(=O)(=O)c2ccc(Cl)c(C(=O)Nc3ccccc3-c3nc4ccccc4[nH]3)c2)cc1C,11µM,–,?,–,?,–
CC1C(=O)N(Cc2cn(CC3CCCCC3)nn2)CCS(=O)(=O)N1Cc1ccc(-c2ccccc2)cc1 (configuration not stated),?,–,?,–,?,–
Cc1ccc(C(NC(=O)C2CCN(Cc3ccc(Oc4ccccc4)cc3)CC2)c2ccccn2)cc1 (configuration not stated),?,·,?,–,?,11µM
CN(C)CCNC(C(=O)Nc1cccc(C(F)(F)F)c1)c1ccccc1 (configuration not stated),–,–,?,-37,–[11.3 µM],–
CC(C)C[C@@H](C(=O)NC1CCN(Cc2ccccc2)CC1)N1C(=O)N2CCc3c([nH]c4ccccc34)[C@@]2(C)C1=O,?,–,25µM,–,?,13µM
CC(NC(=O)CCc1nnc(Cc2cccc(C(F)(F)F)c2)o1)C1CC1 (configuration not stated),–,–,–,–,–,–
COc1ccc(-c2onc(C)c2C)cc1S(=O)(=O)NCC1CCN(Cc2cc(C)ccc2C)CC1,?,–,·,–,·,16µM
O=C(Cn1cc(C(F)(F)F)cc(Cl)c1=O)NCC1COc2ccccc2O1 (configuration not stated),–,–,–,–,·,–
